# Results taken from PubChem BioAssay AID1159580 (chemical genetic matrix, 2015).
# “And” between values parts separate entries of the source, which are not always exact repeats. Equal entries are not always repeated. Among all 5,500 compounds or so, about 2,000 (36%) were called active. Not shown: some 18% with an inconclusive outcome. Some of the results follow. Unmarked numbers belong to inactive results. Cut-off read from the data, not from the text of the source: active = normalized growth mostly below about 0.91 (no sharp cut-off); inconclusive = no clear call, values can overlap the other calls; inactive = mostly above about 0.92.
# Assay: chemical genetic growth profiling, strain panel (AID 1159580);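 note: tested at 20 µM; growth read once vehicle control cultures reached saturation at 30 °C; 1 = growth at the plate median or of vehicle wells; lower values mean less growth of the strain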
# Details: S. cerevisiae deletion strains, growth OD
smiles,measurement,setting,value
CC12CCCC(O)(C1)C1CC(C)(C)C1CC2 (configuration not stated),normalized growth,"locus YAL013W, strain DEP1, hits give low values",1.02
same,normalized growth,"locus YAL021C, strain ccr4, hits give low values",1
same,normalized growth,"locus YAL026C, strain drs2, hits give low values",1
same,normalized growth,"locus YAL030W, strain snc1, hits give low values",0.985
same,normalized growth,"locus YBL061C, strain skt5, hits give low values",0.993
same,normalized growth,"locus YBR009C, strain hhf1, hits give low values",0.947
same,normalized growth,"locus YBR021W, strain FUR4, hits give low values",1
same,normalized growth,"locus YBR023C, strain chs3, hits give low values",0.951
same,normalized growth,"locus YBR171W, strain sec66, hits give low values",0.987
same,normalized growth,"locus YBR229C, strain ROT2, hits give low values",1
same,normalized growth,"locus YBR231C, strain swc5, hits give low values",0.977
same,normalized growth,"locus YBR279W, strain paf1, hits give low values",0.959
same,normalized growth,"locus YCL011C, strain gbp2, hits give low values",0.965
same,normalized growth,"locus YCL016C, strain dcc1, hits give low values",0.971
same,normalized growth,"locus YCL029C, strain bik1, hits give low values",1
same,normalized growth,"locus YCL061C, strain MRC1, hits give low values",0.962
same,normalized growth,"locus YCL069W, strain vba3, hits give low values",0.998
same,normalized growth,"locus YCR088W, strain abp1, hits give low values",0.993
same,normalized growth,"locus YDL005C, strain med2, hits give low values",1
same,normalized growth,"locus YDL035C, strain GPR1, hits give low values",1
same,normalized growth,"locus YDL040C, strain nat1, hits give low values",0.997
same,normalized growth,"locus YDL074C, strain BRE1, hits give low values",1.03
same,normalized growth,"locus YDL101C, strain DUN1, hits give low values",1.03
same,normalized growth,"locus YDL134C, strain PPH21, hits give low values",1.03
same,normalized growth,"locus YDL185W, strain tfp1, hits give low values",1.02
same,normalized growth,"locus YDL192W, strain arf1, hits give low values",0.984
same,normalized growth,"locus YDR001C, strain nth1, hits give low values",1
same,normalized growth,"locus YDR069C, strain doa4, hits give low values",0.951
same,normalized growth,"locus YDR101C, strain arx1, hits give low values",0.985
same,normalized growth,"locus YDR137W, strain rgp1, hits give low values",0.8 (active)
same,normalized growth,"locus YDR159W, strain sac3, hits give low values",0.841 (active)
same,normalized growth,"locus YDR162C, strain NBP2, hits give low values",0.997
same,normalized growth,"locus YDR195W, strain ref2",0.949
same,normalized growth,"locus YDR297W, strain sur2, hits give low values",0.927
same,normalized growth,"locus YDR318W, strain mcm21, hits give low values",1.02
same,normalized growth,"locus YDR334W, strain swr1, hits give low values",1.04
same,normalized growth,"locus YDR335W, strain msn5, hits give low values",1
same,normalized growth,"locus YDR388W, hits give low values",1.01
same,normalized growth,"locus YDR392W, strain spt3, hits give low values",0.37 (active)
same,normalized growth,"locus YDR502C, strain sam2, hits give low values",1.05
same,normalized growth,"locus YEL003W, strain gim4, hits give low values",0.942
same,normalized growth,"locus YEL037C, strain rad23, hits give low values",1
same,normalized growth,"locus YEL061C, strain CIN8 (second series), hits give low values",1
same,normalized growth,"locus YEL061C, strain CIN8, hits give low values",1
same,normalized growth,"locus YER015W, strain faa2, hits give low values",1.01
same,normalized growth,"locus YER016W, strain bim1, hits give low values",0.995
same,normalized growth,"locus YER110C, hits give low values",1.02
same,normalized growth,"locus YER111C, strain swi4, hits give low values",1
same,normalized growth,"locus YER155C, strain BEM2 (second series), hits give low values",0.795 (active)
same,normalized growth,"locus YER155C, strain BEM2, hits give low values",0.994
same,normalized growth,"locus YER167W, strain BCK2, hits give low values",0.992
same,normalized growth,"locus YFR010W, strain ubp6, hits give low values",0.979
same,normalized growth,"locus YGL078C, strain dbp3, hits give low values",1.05
same,normalized growth,"locus YGL086W, strain mad1, hits give low values",1.02
same,normalized growth,"locus YGL167C, strain pmr1, hits give low values",0.999
same,normalized growth,"locus YGL173C, strain kem1, hits give low values",0.977
same,normalized growth,"locus YGL227W, strain vid30, hits give low values",0.998
same,normalized growth,"locus YGL240W, strain doc1, hits give low values",0.915
same,normalized growth,"locus YGL248W, strain PDE1, hits give low values",1.03
same,normalized growth,"locus YGL253W, strain hxk2, hits give low values",0.991
same,normalized growth,"locus YGR135W, strain pre9, hits give low values",1.08
same,normalized growth,"locus YGR252W, strain gcn5, hits give low values",1.09
same,normalized growth,"locus YHR013C, strain ard1, hits give low values",1.01
same,normalized growth,"locus YHR027C, strain rpn1, hits give low values",1
same,normalized growth,"locus YHR030C, strain SLT2, hits give low values",0.945
same,normalized growth,"locus YHR079C, strain IRE1 (second series), hits give low values",1.01
same,normalized growth,"locus YHR079C, strain IRE1, hits give low values",0.971
same,normalized growth,"locus YHR094C, strain hxt1, hits give low values",1.01
same,normalized growth,"locus YHR129C, strain ARP1, hits give low values",1.01
same,normalized growth,"locus YHR142W, strain chs7, hits give low values",0.923
same,normalized growth,"locus YHR200W, strain rpn10, hits give low values",1.04
same,normalized growth,"locus YIL066C, strain RNR3, hits give low values",1.01
same,normalized growth,"locus YIL073C, strain SPO22, hits give low values",1.03
same,normalized growth,"locus YIL125W, strain kgd1, hits give low values",1.01
same,normalized growth,"locus YIR030C, strain dcg1, hits give low values",1.01
same,normalized growth,"locus YJL092W, strain hpr5, hits give low values",0.992
same,normalized growth,"locus YJL095W, strain BCK1 (second series), hits give low values",0.934
same,normalized growth,"locus YJL095W, strain BCK1, hits give low values",1.03 and 0.976
same,normalized growth,"locus YJL115W, strain asf1, hits give low values",1.01
same,normalized growth,"locus YJL129C, strain trk1, hits give low values",0.956
same,normalized growth,"locus YJL134W, strain LCB3, hits give low values",0.995
same,normalized growth,"locus YJL154C, strain vps35, hits give low values",1.01
same,normalized growth,"locus YJL164C, strain tpk1, hits give low values",0.946
same,normalized growth,"locus YJL166W, strain qcr8, hits give low values",0.945
same,normalized growth,"locus YJL168C, strain set2, hits give low values",1.03
same,normalized growth,"locus YJL187C, strain SWE1 (second series), hits give low values",1.04
same,normalized growth,"locus YJL187C, strain SWE1, hits give low values",0.937
